# Experimental data as given in PubChem BioAssay.
# Where “and” joins values, the source holds several entries; their conditions need not be identical. Equal values may be shown once. Unmarked numbers belong to inactive results. Unless noted, how the calls were made is not given here.
# System: not listed separately
# Experiment: human hepatoma cell viability loss – ATP luminescence, cytotoxicity control for P. falciparum antimalarial project, primary screen (AID 2303;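 active means inhibition above 50%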;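 further: 0% = DMSO wells and 100% = digitonin-killed cells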)
# Details: HepG2 viability, 24-48 h, at 10 µM, active compounds read high
row,SMILES,inhibition
1,O=C(Cc1cnc[nH]1)Nc1ccc(-c2cccc(-c3nc4ccc(F)cc4[nH]3)c2)cc1,28%
2,FC(F)(F)c1ccc2nccc(NN=Cc3ccc(Cl)cc3)c2c1,5%
3,O=C(NCCCCN1CCC(c2ccc(OC(F)(F)F)cc2)CC1)c1ccc(NC(=O)c2ccc(Cl)cc2)cc1,24%

# Target: L-lactate dehydrogenase (Plasmodium falciparum (isolate CDC / Honduras)) (UniProt Q27743)
# Sequence (Q27743 whole entry, looked up): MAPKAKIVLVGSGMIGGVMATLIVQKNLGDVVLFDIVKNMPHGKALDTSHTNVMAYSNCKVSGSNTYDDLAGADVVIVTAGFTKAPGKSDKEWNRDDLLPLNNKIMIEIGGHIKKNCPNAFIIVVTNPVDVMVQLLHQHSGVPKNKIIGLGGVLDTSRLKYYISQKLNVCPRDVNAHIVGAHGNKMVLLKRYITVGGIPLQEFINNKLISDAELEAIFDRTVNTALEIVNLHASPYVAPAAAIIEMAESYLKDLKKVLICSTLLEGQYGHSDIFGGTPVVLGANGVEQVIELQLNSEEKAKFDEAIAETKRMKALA
# Experiment: PfLDH activity inhibition – cell lysate, 3D7 strain, counter-screen for P. falciparum growth inhibition project (AID 2304);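 further: 0% = vehicle and 100% = reference inhibitor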
# Details: P. falciparum 3D7 crude extract, LDH APAD/NBT absorbance; at 2 µM; active compounds read high
row,SMILES,inhibition
1,CC(C)c1ccc(CN2CCCCC(NC(=O)c3cc(-c4ccccc4Cl)cs3)C2)cc1 (stereo not drawn),3%
2,Cc1cccc2[nH]c(-c3cccc(-c4cccc(CNCCCN5CCCC5=O)c4)c3)nc12,2%
3,O=C(Nc1cccc(-c2cccc(-c3nc4ccccc4[nH]3)c2)c1)N[C@@H]1C[C@H]1c1ccccc1,2% and 1%
4,O=C1C(c2ccccc2)=C(Nc2cc(Cl)cc(Cl)c2)c2ccccc21,-3%
5,O=C(NC1CC1)c1ccc(Cn2c(SCc3cccc(Cl)c3)nc3ccccc3c2=O)cc1,1%
6,COc1ccc2nc(C)cc(NN=Cc3ccccc3Cl)c2c1,5%
7,Clc1ccc2c(NCCNc3ccnc4cc(Cl)ccc34)ccnc2c1,-6%
8,O=C(Nc1cccc(CN2CCN(Cc3ccc(O)cc3)CC2)c1)c1ccc(Cl)c(Cl)c1,2%
9,Cc1[nH]c(C)c(-c2ccc(CCc3ccc(N)cc3)cc2)c(=O)c1Cl,5%
10,CC(CNC(=O)c1cc2c(Cl)cc(Cl)cc2[nH]1)CNc1cc(=O)c2ccccc2[nH]1 (stereo not drawn),5%
11,C=C[C@H]1CN(CCCCCCC)CC[C@H]1CCN(C)c1ccnc2ccc(OC)cc12,-1%
12,Fc1ccc2ncc(Cl)c(CCN3CCC(NCc4cc5c(cn4)OCCO5)CC3)c2c1,-4%
13,CC(C)(C)c1ccc(N2C(N)=NC(N)=NC2(C)C)cc1,-2%
14,CCN(CC(C)O)C(=O)c1ccc(-c2ccc(-c3nc4c(C)cccc4[nH]3)cc2)cc1 (stereo not drawn),-5%
15,CN1CCC(C(=O)Nc2ccc(-c3cccc(-c4nc5ccc(C(F)(F)F)cc5[nH]4)c3)cc2)CC1,0%
16,O=C1C(c2ccccc2)=C(Nc2ccc(Cl)cc2)c2ccccc21,-2%
17,Cc1cc(O)c(-c2cc(C(=O)Nc3cccnc3)[nH]n2)cc1C,-7%
18,CCCC(C)Nc1nc(C)cc(N[C@@H](CC(C)C)C(=O)NCc2ccc(C)cc2)n1 (stereo partly drawn),-1%
19,O=C(NC1CC1)c1cnc(N2CCCC(c3ccccc3)C2)c(Cl)c1 (stereo not drawn),-3%
20,CCCCSc1c(CNCCCCCCNCc2ccc3ccccc3c2SCCCC)ccc2ccccc12,-9%

row,SMILES,inhibition
1,Cc1cccc2[nH]c(-c3ccc(-c4cccc(NC(=O)NCc5cccc(F)c5)c4)cc3)nc12,6%
2,COc1ccc(CN(C)CCCSc2ccc(NC(=O)c3cccc4c(=O)cc(-c5ccccc5)[nH]c34)cc2)cc1OC,-6%
3,O=C(/C=C/c1ccc(Cl)c(Cl)c1)NCCCCCN1CCCN(C(=O)Nc2cccc(F)c2)CC1,-3%
4,NC(=O)COc1cccc2c1CCN(CCN1CCC(NC(=O)c3ccc(-c4ccc(Cl)cc4)cc3)CC1)C2,-1%
5,CN1CCC(NCc2cccc(-c3cccc(-c4nc5ccc(C(F)(F)F)cc5[nH]4)c3)c2)CC1,-1%
6,Cn1ncc2c3c(CCN4CCC(NCc5cc6c(cn5)OCCO6)CC4)c(Cl)cnc3ccc21,0%
7,CC1(C)N=C(N)N=C(N)N1c1ccc2ccccc2c1,-2%
8,O=C(Nc1cc(Cl)ccc1O)c1ccc(Oc2ccc(C(=O)Nc3cc(Cl)ccc3O)cc2)cc1,-3%
9,FC(F)(F)c1cccc(CNCCCCCNCc2ccc(Cl)cc2)c1,-5%
10,CC(C)(C)c1ccc(CN2CCC(NC(=O)c3ccc(-c4ccccc4Cl)s3)CC2)cc1,4%
11,CCc1cc2c(N)nc(N)nc2nc1-c1ccccc1,6%
12,COc1ccc(CNCc2ccc(F)cc2)cc1-c1ccc(OC)c(S(=O)(=O)NCCN2CCCC2)c1,5%
13,O=C(NCCc1ccc(Cl)c(Cl)c1)c1ccc(CNC(=O)c2ccc(O)c(-c3ccc(Cl)c(Cl)c3)c2)cc1,-6%
14,CCc1cn2c3c(cc(C(=O)N[C@@H](Cc4cc(F)cc(F)c4)[C@H](O)CNC4CC4)cc13)N(C)S(=O)(=O)CC2,0%
15,O=C(NCCCCN1CC[C@@H]2c3cccc(O)c3CC[C@H]21)c1ccc(-c2ccccc2)cc1,2%
16,CS(=O)(=O)c1ccc(CNCc2cccc(-c3cccc(-c4nc5ccc(F)cc5[nH]4)c3)c2)cc1,-3%
17,COc1cccc(CNC(=O)c2cnc(N3CCN(c4ccncc4)CC3)c(Cl)c2)c1,5%
18,O=C(Cc1cnc[nH]1)Nc1ccc(-c2cccc(-c3nc4ccc(F)cc4[nH]3)c2)cc1,4%
19,FC(F)(F)c1ccc2nccc(NN=Cc3ccc(Cl)cc3)c2c1,-2%
20,O=C(NCCCCN1CCC(c2ccc(OC(F)(F)F)cc2)CC1)c1ccc(NC(=O)c2ccc(Cl)cc2)cc1,-3%
